Data on seven compounds can be found in PubChem BioAssay AID488815 (Broad Institute, 2010).

SMILES strings stand for the structures. Results with a measured potency or affinity are listed apart. Inconclusive results are not listed. Unmarked numbers belong to inactive results. The rule behind the calls is not given here.

This assay deals with CAAX prenyl protease 1 (Saccharomyces cerevisiae (strain ATCC 204508 / S288c)) (UniProt P47154). In words: Ste24 protease inhibitors, dose response, biochemical, S. cerevisiae, plate reader, cherry-pick (AID 488815).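 Note: 0% = neutral control wells and -100% = no enzyme wells.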 To be noted: yeast Ste24 protease activity; series mostly up to 10 µM; activity change, negative = inhibition: at the top concentration.
Chain of CAAX prenyl protease 1 (Saccharomyces cerevisiae (strain ATCC 204508 / S288c)) (P47154 whole entry, looked up): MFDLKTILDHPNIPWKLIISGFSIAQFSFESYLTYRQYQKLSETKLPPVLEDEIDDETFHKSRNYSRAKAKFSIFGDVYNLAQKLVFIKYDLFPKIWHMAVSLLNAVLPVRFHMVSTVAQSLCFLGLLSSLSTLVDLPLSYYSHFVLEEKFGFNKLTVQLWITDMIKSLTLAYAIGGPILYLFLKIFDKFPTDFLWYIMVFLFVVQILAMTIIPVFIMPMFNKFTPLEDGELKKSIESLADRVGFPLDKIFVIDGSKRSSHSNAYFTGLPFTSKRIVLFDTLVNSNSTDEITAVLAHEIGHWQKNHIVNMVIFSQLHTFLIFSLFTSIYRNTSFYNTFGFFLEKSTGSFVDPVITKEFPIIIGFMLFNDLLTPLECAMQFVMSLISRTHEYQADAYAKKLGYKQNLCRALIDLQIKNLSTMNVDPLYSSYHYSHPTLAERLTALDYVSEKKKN
For `c1ccc(CCCN2CCN(CCOC(c3ccccc3)c3ccccc3)CC2)cc1`, the “activity change, negative = inhibition” value is 31.3%. On to `CN1CCN(c2ccc([N+](=O)[O-])c(Sc3nncn3C)c2)CC1`, for which the “activity change, negative = inhibition” value was 9.28%. Turning to `CC(C)OCCCNC(=O)c1c(N)n(CC2CCCO2)c2nc3ccccc3nc12` (configuration not stated), the “activity change, negative = inhibition” value is -4.71%.

For the compound `O=[N+]([O-])c1ccc(C[n+]2c(-c3ccccc3)cc(-c3ccccc3)cc2-c2ccccc2)cc1`, the “activity change, negative = inhibition” value is 51.8%. On to `C=CCn1c(O)c(C(CC)=Nc2ccc(N(CC)CC)cc2)c(=O)[nH]c1=O`, for which the “activity change, negative = inhibition” value is -2.1%. As to `Cc1ccnc(-n2c(-c3ccco3)nc3ccccc3c2=O)c1`, the “activity change, negative = inhibition” value is 22.4%. In the case of `CCOC(=O)[C@@H]1[C@H]2COc3ccc(Br)cc3[C@@H]2N2C(=O)N(c3cccc(C)c3)C(=O)[C@]12C`, the “activity change, negative = inhibition” value was 48.1%.
